# According to the supplement of paper PMC10849652:
# Targets with a hit are over-represented here; the source holds about 7,900 in all. About 0.6% of all pairs of compound and target were hits. A number with no mark means an inactive call.
# Compound: C1=CC(=C(C=C1Cl)C2=NC3=NC=CN=C3C(=N2)NC4=CC=NC=C4)F
# Test: log2 fold change, soluble protein after heating vs DMSO (PISA); higher = thermal stabilisation; K562 cells, 10 uM, 30 min; active = over 0.2 and 3.5 SD of the protein, either way, in both replicates (recomputed)
# In short: (§1)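 K562 cells (2×10^6 cells/mL) were treated with 10 μM compound for 30 min, and aliquots were heated for 3 min over 48°C-58°C. Pooled aliquots were extracted in PBS with 0.5% NP-40 at 4°C, and the supernatant after 21,000xg for 90 min was measured by TMTpro 16plex LC-MS/MS with channel sums equalised. Reported thermal stability, relative to control samples and from duplicates, is a log2 fold change.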
# UniProt O14980, sequence (O14980 whole entry, looked up): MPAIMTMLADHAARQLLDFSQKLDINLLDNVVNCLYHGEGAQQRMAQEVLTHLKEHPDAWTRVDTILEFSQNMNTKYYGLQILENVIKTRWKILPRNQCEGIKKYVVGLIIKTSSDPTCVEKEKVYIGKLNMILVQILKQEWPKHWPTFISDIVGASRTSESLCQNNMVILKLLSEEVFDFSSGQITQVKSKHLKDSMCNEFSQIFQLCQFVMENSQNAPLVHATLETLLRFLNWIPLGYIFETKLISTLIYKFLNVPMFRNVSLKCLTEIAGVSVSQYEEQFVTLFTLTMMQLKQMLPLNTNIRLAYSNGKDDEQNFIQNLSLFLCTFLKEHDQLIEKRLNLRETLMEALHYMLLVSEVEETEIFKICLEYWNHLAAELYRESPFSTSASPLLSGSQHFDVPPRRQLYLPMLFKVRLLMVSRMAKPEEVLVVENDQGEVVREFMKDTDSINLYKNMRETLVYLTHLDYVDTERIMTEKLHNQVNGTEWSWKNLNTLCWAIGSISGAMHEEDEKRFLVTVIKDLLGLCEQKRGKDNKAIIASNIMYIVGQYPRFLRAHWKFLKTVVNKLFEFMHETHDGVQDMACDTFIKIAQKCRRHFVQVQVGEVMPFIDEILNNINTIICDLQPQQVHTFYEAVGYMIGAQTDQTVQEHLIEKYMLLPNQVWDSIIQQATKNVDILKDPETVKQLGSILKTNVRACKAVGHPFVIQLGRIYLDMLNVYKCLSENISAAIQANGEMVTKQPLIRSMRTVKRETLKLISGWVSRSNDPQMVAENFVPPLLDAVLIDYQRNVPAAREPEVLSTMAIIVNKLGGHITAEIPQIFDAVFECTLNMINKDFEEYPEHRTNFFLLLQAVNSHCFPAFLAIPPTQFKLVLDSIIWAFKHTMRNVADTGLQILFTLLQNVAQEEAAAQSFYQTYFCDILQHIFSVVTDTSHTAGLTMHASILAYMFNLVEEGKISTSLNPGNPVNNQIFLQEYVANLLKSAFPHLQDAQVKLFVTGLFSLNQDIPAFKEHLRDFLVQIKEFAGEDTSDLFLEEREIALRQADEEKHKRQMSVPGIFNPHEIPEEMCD
# UniProt P18887, sequence (P18887 whole entry, looked up): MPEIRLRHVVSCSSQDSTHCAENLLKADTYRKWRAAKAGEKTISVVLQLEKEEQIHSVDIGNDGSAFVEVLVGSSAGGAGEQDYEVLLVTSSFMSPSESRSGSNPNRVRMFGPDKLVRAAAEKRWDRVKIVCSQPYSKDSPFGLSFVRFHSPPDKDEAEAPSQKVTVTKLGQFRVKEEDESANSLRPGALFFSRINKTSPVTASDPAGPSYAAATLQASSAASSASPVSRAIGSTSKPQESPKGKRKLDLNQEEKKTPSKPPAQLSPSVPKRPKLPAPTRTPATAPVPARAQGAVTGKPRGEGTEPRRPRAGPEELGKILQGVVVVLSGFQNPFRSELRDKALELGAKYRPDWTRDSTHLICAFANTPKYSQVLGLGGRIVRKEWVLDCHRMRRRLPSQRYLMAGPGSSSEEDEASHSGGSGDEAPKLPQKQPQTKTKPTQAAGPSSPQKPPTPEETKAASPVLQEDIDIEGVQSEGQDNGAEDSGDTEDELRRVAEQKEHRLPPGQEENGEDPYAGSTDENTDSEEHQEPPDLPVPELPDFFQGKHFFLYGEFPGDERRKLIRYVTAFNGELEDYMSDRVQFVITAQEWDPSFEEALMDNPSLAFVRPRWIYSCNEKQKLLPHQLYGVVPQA
# UniProt O60763, sequence (O60763 whole entry, looked up): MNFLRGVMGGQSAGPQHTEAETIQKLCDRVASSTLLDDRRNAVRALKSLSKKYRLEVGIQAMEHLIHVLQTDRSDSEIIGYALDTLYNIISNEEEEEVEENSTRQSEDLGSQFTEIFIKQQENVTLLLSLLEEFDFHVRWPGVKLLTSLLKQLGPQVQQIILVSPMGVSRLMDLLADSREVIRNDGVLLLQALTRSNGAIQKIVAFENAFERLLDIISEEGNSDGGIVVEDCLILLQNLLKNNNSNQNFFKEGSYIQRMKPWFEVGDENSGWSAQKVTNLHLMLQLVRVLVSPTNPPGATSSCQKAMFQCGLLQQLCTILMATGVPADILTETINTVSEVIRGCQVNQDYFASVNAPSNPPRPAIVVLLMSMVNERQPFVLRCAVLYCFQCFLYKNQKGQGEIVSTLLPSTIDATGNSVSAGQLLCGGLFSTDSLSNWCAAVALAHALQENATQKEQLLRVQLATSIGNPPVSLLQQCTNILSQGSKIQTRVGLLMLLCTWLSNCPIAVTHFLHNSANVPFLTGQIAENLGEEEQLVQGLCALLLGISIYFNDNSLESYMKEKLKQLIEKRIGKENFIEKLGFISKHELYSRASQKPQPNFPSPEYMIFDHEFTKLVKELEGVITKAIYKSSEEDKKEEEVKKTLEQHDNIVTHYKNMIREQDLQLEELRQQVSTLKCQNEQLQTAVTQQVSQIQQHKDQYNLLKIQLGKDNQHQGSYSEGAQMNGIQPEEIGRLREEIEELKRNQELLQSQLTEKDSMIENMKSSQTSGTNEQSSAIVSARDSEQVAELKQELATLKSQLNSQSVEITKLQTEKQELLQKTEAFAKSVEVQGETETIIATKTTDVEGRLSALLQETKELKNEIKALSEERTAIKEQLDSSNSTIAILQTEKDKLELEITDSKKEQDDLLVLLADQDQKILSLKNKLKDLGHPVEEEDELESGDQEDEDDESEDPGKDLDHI
# UniProt Q13263, sequence (Q13263 whole entry, looked up): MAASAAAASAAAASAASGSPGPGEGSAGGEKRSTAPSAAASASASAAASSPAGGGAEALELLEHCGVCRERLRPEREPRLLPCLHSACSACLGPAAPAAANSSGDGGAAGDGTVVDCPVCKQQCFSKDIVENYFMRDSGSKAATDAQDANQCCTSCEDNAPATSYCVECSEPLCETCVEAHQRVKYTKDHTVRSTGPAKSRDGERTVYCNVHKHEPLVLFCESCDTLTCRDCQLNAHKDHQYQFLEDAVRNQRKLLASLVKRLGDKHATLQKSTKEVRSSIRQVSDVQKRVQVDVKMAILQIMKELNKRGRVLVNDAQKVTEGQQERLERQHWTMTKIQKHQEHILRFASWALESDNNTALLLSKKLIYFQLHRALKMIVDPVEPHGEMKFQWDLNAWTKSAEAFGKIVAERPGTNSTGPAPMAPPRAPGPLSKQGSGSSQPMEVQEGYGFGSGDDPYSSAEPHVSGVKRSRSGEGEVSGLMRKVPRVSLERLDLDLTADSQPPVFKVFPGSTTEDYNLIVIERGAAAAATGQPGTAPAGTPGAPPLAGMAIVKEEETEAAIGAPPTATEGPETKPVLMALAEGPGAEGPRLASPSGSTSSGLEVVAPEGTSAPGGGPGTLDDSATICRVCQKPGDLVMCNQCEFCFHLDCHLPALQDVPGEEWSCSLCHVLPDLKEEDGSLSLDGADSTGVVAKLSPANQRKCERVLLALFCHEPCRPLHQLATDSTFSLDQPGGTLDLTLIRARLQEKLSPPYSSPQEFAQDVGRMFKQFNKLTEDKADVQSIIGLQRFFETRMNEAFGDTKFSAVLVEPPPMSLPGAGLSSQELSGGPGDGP
# UniProt O43592, sequence (O43592 whole entry, looked up): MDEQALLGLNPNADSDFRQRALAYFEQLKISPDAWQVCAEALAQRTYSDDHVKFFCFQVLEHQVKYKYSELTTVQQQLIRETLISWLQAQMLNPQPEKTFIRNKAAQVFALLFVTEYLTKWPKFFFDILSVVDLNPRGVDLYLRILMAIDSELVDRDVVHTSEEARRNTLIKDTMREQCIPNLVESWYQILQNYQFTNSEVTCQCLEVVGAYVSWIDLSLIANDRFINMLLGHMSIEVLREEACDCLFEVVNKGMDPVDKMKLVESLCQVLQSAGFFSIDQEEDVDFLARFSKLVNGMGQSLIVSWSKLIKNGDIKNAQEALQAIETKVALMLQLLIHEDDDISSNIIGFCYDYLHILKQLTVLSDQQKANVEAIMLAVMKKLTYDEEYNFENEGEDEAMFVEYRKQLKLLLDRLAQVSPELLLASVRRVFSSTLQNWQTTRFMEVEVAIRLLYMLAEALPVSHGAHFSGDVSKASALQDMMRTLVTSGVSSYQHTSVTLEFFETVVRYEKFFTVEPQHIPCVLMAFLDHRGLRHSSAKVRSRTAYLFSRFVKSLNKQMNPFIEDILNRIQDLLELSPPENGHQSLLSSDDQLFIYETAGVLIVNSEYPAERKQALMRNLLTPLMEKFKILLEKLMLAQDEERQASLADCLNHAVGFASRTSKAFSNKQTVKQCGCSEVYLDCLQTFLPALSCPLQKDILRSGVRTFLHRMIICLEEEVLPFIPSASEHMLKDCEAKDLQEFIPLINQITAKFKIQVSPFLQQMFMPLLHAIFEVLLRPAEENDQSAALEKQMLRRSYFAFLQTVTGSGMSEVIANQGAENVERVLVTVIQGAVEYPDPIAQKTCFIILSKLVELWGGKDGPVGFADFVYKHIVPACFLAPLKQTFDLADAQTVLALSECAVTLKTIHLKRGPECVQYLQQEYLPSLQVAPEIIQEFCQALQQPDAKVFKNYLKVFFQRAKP
# UniProt Q8WVY7, sequence (Q8WVY7 whole entry, looked up): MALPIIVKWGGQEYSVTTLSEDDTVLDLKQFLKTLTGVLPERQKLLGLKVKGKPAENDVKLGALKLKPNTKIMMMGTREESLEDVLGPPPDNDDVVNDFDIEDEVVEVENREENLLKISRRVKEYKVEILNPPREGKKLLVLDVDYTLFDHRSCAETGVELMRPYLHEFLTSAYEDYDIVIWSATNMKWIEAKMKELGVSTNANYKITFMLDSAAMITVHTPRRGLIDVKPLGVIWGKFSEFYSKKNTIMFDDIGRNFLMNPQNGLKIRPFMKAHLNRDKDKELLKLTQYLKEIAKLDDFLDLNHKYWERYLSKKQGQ
# UniProt Q9NUM4, sequence (Q9NUM4 whole entry, looked up): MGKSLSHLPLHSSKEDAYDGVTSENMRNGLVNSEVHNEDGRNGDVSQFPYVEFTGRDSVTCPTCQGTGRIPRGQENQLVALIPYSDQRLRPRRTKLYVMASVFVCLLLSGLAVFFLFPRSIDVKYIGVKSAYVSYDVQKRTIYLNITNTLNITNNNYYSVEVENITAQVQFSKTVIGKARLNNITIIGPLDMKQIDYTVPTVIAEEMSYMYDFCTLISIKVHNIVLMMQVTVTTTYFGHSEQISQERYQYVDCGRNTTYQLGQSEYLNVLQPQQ
row,Target,log2 fold change
1,TMEM219 (UniProt Q86XT9),0.059
2,TRAPPC13 isoform 5 (UniProt A5PLN9),-0.028
3,TUBA4A (UniProt P68366),0.048
4,TMEM104 (UniProt Q8NE00),0.037
5,XPOT (UniProt O43592),0.005
6,XIAP (UniProt P98170),0.1
7,XRCC1 (UniProt P18887),0.04
8,USP7 (UniProt Q93009),0.046
9,"WASHC2C, A0A096LPC5",-0.016
10,TMEM9B (UniProt Q9NQ34),0.009
11,TP53BP1 isoform 2 (UniProt Q12888),-0.017
12,UFD1 isoform 1 (UniProt Q92890),0.051
13,USP14 (UniProt P54578),0.084
14,WDR62 isoform 4 (UniProt O43379),-0.118
15,TMEM106B (UniProt Q9NUM4),-0.047
16,WDR7 (UniProt Q9Y4E6),0.065
17,USO1 isoform 2 (UniProt O60763),0.051
18,UBLCP1 (UniProt Q8WVY7),0.024

row,Target,log2 fold change
1,TMEM161A (UniProt Q9NX61),-0.019
2,TMEM164 (UniProt Q5U3C3),0.041
3,UBE2J2 isoform 3 (UniProt Q8N2K1),0.026
4,XPO1 (UniProt O14980),0.045
5,VAMP7 (UniProt P51809),0.077
6,VTA1 (UniProt Q9NP79),0.07
7,TRAPPC3 (UniProt O43617),0.025
8,UBE2J1 (UniProt Q9Y385),-0.033
9,TMEM223 (UniProt A0PJW6),-0.018
10,XRCC6 (UniProt P12956),0.093
11,UBE4B isoform 4 (UniProt O95155),0.041
12,USP48 isoform 8 (UniProt Q86UV5),0.14
13,WNK1 isoform 7 (UniProt Q9H4A3),0.012
14,TRIM28 (UniProt Q13263),0.041
15,WEE1 (UniProt P30291),-0.081
16,TSC2 (UniProt P49815),-0.104
17,UFM1 isoform 2 (UniProt P61960),0.06
18,UPF3B (UniProt Q9BZI7),-0.703 (active)

# Compound: C1=CC(=CC=C1C2=NC3=C(N2)C=C(C=C3)C(=O)N)OC4=CC=C(C=C4)Cl
# Test: as above
# In short: as §1
row,Target,log2 fold change
1,TMEM219 (UniProt Q86XT9),0.073
2,TRAPPC13 isoform 5 (UniProt A5PLN9),-0.047
3,TUBA4A (UniProt P68366),-0.038
4,TMEM104 (UniProt Q8NE00),0.026
5,XPOT (UniProt O43592),-0.058
6,XIAP (UniProt P98170),-0.002
7,XRCC1 (UniProt P18887),0.046
8,USP7 (UniProt Q93009),0
9,"WASHC2C, A0A096LPC5",-0.006
10,TMEM9B (UniProt Q9NQ34),-0.006
11,TP53BP1 isoform 2 (UniProt Q12888),-0.001
12,UFD1 isoform 1 (UniProt Q92890),-0.008
13,USP14 (UniProt P54578),-0.014
14,WDR62 isoform 4 (UniProt O43379),0.055
15,TMEM106B (UniProt Q9NUM4),0.031
16,WDR7 (UniProt Q9Y4E6),-0.049
17,USO1 isoform 2 (UniProt O60763),-0.028
18,UBLCP1 (UniProt Q8WVY7),-0.022

row,Target,log2 fold change
1,TMEM161A (UniProt Q9NX61),-0.018
2,TMEM164 (UniProt Q5U3C3),0.002
3,UBE2J2 isoform 3 (UniProt Q8N2K1),0.07
4,XPO1 (UniProt O14980),-0.06
5,VAMP7 (UniProt P51809),0.005
6,VTA1 (UniProt Q9NP79),0.018
7,TRAPPC3 (UniProt O43617),-0.001
8,UBE2J1 (UniProt Q9Y385),0.045
9,TMEM223 (UniProt A0PJW6),0.002
10,XRCC6 (UniProt P12956),0.011
11,UBE4B isoform 4 (UniProt O95155),-0.016
12,USP48 isoform 8 (UniProt Q86UV5),-0.033
13,WNK1 isoform 7 (UniProt Q9H4A3),-0.003
14,TRIM28 (UniProt Q13263),-0.023
15,WEE1 (UniProt P30291),0.047
16,TSC2 (UniProt P49815),-0.297
17,UFM1 isoform 2 (UniProt P61960),0.14
18,UPF3B (UniProt Q9BZI7),0.088
